The assay concerns P. falciparum stage V gametocytes. The arrangement: BacTiter-Glo ATP luminescence viability of purified stage V gametocytes in 384-well plates, per cent inhibition versus DMSO. Particulars: 48 h, 5 µM, inhibitor.

These results are taken from publication PMC4552634, “A New Set of Chemical Starting Points with Plasmodium falciparum Transmission-Blocking Potential for Antimalarial Drug Discovery” (PLoS ONE, 2015).

Structures are written as SMILES. Like-named read-outs stand apart in the source and are kept apart here. Screen size: about 13,000 compounds; about 3,200 (25%) showed an effect of 50% or more. This is one part of the list.

On to `O=C(O)C1Cc2c([nH]c3ccccc23)C(c2ccc(Cl)cc2Cl)N1` (stereo not drawn) [TCMDC-125815], for which the “% Inhibition” value was 25.42%. Same read-out and setting: the result for `CO/C(=C\C=C\c1cc2cc(Cl)c(Cl)cc2[nH]1)C(=O)NCCCN1CCN(c2cccc(OC)c2)CC1` [TCMDC-139161] reads -21.84%; that for `COc1ccc(O)c(C(=O)c2cc(C#N)c(=O)n(-c3ccc(Oc4ccccc4)cc3)c2)c1` [TCMDC-123628], -33.17%. `FC(F)(F)c1ccc(NC(=S)NC2CCC(CN3CCC(c4c[nH]c5ccccc45)CC3)CC2)cc1` (centres unmarked) [TCMDC-140178]: where the note is “% Inhibition”, the “% Inhibition” value is 78.37%.

Regarding `FC(F)(F)Oc1ccc(-c2cnc3ccc(NCc4ccncc4)nn23)cc1` [TCMDC-136681], the “% Inhibition” value is on record as 34.75%. On to `COc1ccc(C(=O)CC(=O)c2ccc(OC)cc2OC)c(OC)c1` [TCMDC-123465], for which the “% Inhibition” value was 12.1%. Turning to `Cc1ccc2nc(C)cc(NN=Cc3ccccc3F)c2c1` [TCMDC-142065], the “% Inhibition” value is recorded as 60.82%.

Regarding `O=C(CN1CCCC1)Nc1cccc(C(=O)Nc2cccc(C(F)(F)F)c2)c1` [TCMDC-124512], the “% Inhibition” value stood at 78.8%. Consider `Cc1cccc2nc(-c3cccc(-c4cccc(CNCCc5cccn5C)c4)c3)[nH]c12.O=C(O)C(F)(F)F` [TCMDC-132685], for which the “% Inhibition” value amounted to -19.68%. The same measure, in the same setting: the result for `COC(=O)c1ccc(-c2ccc(-c3cccnc3)cc2C)cc1` [TCMDC-139074] reads 95.09%. The same measure, in the same setting: the result for `Cc1nnc(-c2ccc3ccccc3c2)c2cn(-c3cccc([N+](=O)[O-])c3)nc12` [TCMDC-138592] reads 4.043%; that for `CCOc1cc(C(=O)NCCCN2CCN(c3cccc(Cl)c3)CC2)ccc1-c1nc2cc(Cl)c(F)cc2[nH]1` [TCMDC-140097], -13.16%. The same measure, in the same setting: the result for `CCn1c(C)c(C)c2cc(C(=O)Nc3ccon3)ccc21` [TCMDC-124915] reads 28.52%. In the case of `O=C(N[C@@H](Cc1ccccc1)[C@H](O)CNC1CCOCC1)c1cc(C2CCCC2)cc(N2CCCCS2(=O)=O)c1` [TCMDC-134938], the “% Inhibition” value was 31.68%. Regarding `COc1ccc2nccc([C@@H](O)CN3CCC(NC(=O)c4cccc(C(=O)c5ccccc5)c4)CC3)c2c1` [TCMDC-141283], the “% Inhibition” value is -43.58%. `Cc1[nH]c(C)c(-c2ccc(C#Cc3ccc(F)cc3F)cc2)c(=O)c1Br` [TCMDC-134692]: the “% Inhibition” value stood at 64.24%. For `Cc1cc(NCCCCCCN)nc(Nc2ccc(Cl)cc2)n1` [TCMDC-138191], the “% Inhibition” value was 54.5%. Turning to `O=C(/C=C/c1c(Cl)cccc1Cl)NC1CCC(CN2CCC(c3c[nH]c4ccccc34)CC2)CC1` (centres unmarked) [TCMDC-139858], the “% Inhibition” value (% Inhibition) is -12.84%.

With `O=C(NCc1ccccc1)C1Cc2c([nH]c3ccc(Br)cc23)C2(CCN(Cc3ccccc3)CC2)N1` (centres unmarked) [TCMDC-141183], the “% Inhibition” value stood at 77.73%. Still for that read-out and setting: the result for `CN1CCC(c2c[nH]c3ccc(NC(=O)Nc4ccc(-c5ccncc5)cc4Cl)cc23)CC1` [TCMDC-139180] reads -1.977%; that for `Cc1cc(=O)c2cc(Oc3cccc(OC(F)(F)F)c3)ccc2[nH]1` [TCMDC-132124], -25.2%; that for `Cc1c(C(=O)N(C)C)sc2c1c(=O)n(Cc1ccccc1)c(=O)n2CC(=O)Nc1ccccc1F` [TCMDC-125279], 4.453%. As to `O=C(/C=C/c1c(Cl)cccc1Cl)NC1CCC(CN2CCC(c3c[nH]c4ccccc34)CC2)CC1` (centres unmarked) [TCMDC-139856], the “% Inhibition” value (% Inhibition) is 7.287%.

As for `Cc1nn(-c2ccccc2)c2sc(C(=O)N(CCCN(C)C)c3nc(-c4ccccc4)cs3)cc12` [TCMDC-125428], the “% Inhibition” value is recorded as 100.2%. Take `Cc1cccc2nc(-c3ccc(-c4ccc(CN5CCCC(O)C5)cc4)s3)[nH]c12.O=C(O)C(F)(F)F` (stereo not drawn) [TCMDC-133827]: the “% Inhibition” value is listed as -10.01%. As to `CC(C)c1ccc(-c2noc(SCC(=O)N3CCCCC3C)n2)cc1` (centres unmarked) [TCMDC-124745], the “% Inhibition” value is listed as -11.89%. As to `COc1ccc(C(=O)NCc2ccccc2-c2ccc(C(C)(C)C)cc2)cc1O` [TCMDC-136716], the “% Inhibition” value is -20.55%. The same measure, in the same setting: the result for `O=C(/C=C/c1ccc(Cl)c(Cl)c1)NCCCCCN1CCCC(C(=O)Nc2ccc(Cl)cc2)C1` (centres unmarked) [TCMDC-136118] reads -2.254%. Same read-out and setting: the result for `CC(C)(O)CC(C)(C)c1cc(Cl)ccc1O` [TCMDC-131708] reads -16.74%; that for `CCc1cccc(NC(=O)c2ccc(CN3CCCN(CC4CCCCC4)CC3)cc2)c1` [TCMDC-136399], -29.35%. The same measure, in the same setting: then `C=CCN1C(=O)C(=Cc2cc(Br)ccc2O)SC1=Nc1ccccc1` [TCMDC-124119], with 53.26%; and `CN1CCC(NCc2ccc(S(=O)(=O)Nc3ccc(Oc4cccc(Cl)c4)cc3)cc2)CC1` [TCMDC-136201], with 14.91%. On to `CCc1cc([C@H]2O[C@@H](n3cnc4c(NCC(c5ccccc5)c5ccccc5)nc(NCCNc5ccccn5)nc43)[C@H](O)[C@@H]2O)on1` [TCMDC-138085], for which the “% Inhibition” value was 3.442%. Same read-out and setting: the result for `Cc1cc(C)n(Cc2ccc(C(=O)NCC3CCCCC3)cc2)n1` [TCMDC-141404] reads -4.003%; that for `O=C(c1ccc(-c2cccc(-c3nc4cc(C(F)(F)F)ccc4[nH]3)c2)cc1)N1CCCCC1CN1CCC(O)C1` (stereo not drawn) [TCMDC-132348], -20.7%; that for `COc1ccc(-n2nc(C)cc2C(=O)NCc2ccc(-c3c(C)noc3C)cc2)cc1` [TCMDC-133779], 19.66%. For `O=C(Nc1ccccc1OC(F)(F)F)NC1CCC(CN2CCC(c3c[nH]c4ccccc34)CC2)CC1` (centres unmarked) [TCMDC-140203], for the setting “% Inhibition”, the “% Inhibition” value is -4.21%. Same read-out and setting: the result for `O=C(Nc1cc(C(F)(F)F)cc(C(F)(F)F)c1)NC1CCC(CN2CCC(c3c[nH]c4ccccc34)CC2)CC1` (centres unmarked) [TCMDC-140180] reads 75.46%; that for `O=C(Nc1cc(C(F)(F)F)cc(C(F)(F)F)c1)NC1CCC(CN2CCC(c3c[nH]c4ccccc34)CC2)CC1` (centres unmarked) [TCMDC-140199], -51.42%. On the same count and under the same terms, the result for `O=C(Nc1ccccc1OC(F)(F)F)NC1CCC(CN2CCC(c3c[nH]c4ccccc34)CC2)CC1` (centres unmarked) [TCMDC-140185] reads -31.33%. `Fc1cc(CN2CCCC2)ccc1OCCCN1CCN(c2cccc(Cl)c2Cl)CC1` [TCMDC-137001]: the “% Inhibition” value is on record as 7.626%.

In the case of `CC[C@H](C)CNC(=O)c1cncc(-c2cccc(CN(C)C3CCN(C)CC3)c2)c1` [TCMDC-134225], the “% Inhibition” value was 17.67%. In the case of `CC(C)CC(C)NC(=O)C1Cc2c([nH]c3ccc(F)cc23)C2(CCN(Cc3ccccc3)CC2)N1` (centres unmarked) [TCMDC-141304], the “% Inhibition” value was -71.76%. As for `O=C(Nc1ccccc1Cl)NC1CCC(CN2CCC(c3c[nH]c4ccccc34)CC2)CC1` (centres unmarked) [TCMDC-140176], the “% Inhibition” value (% Inhibition) is listed as -4.106%.

With `COC(=O)c1ccc2nc(-c3ccc(/C=C/C(=O)NCc4ccc(Cl)c(Cl)c4)cc3)[nH]c2c1` [TCMDC-140447], the “% Inhibition” value was found to be 71.15%. Still for that read-out and setting: the result for `Cc1cc(N(C)C)nc(Nc2ccc(NC(=O)C3CCCCC3)cc2)n1` [TCMDC-124978] reads 11.42%; that for `CS(=O)(=O)Nc1cccc(-c2cnc3[nH]cc(-c4cc(N)cc(C(=O)O)c4)c3c2)c1` [TCMDC-136220], 11.92%; that for `O=C(NC1CCCCC1)N(Cc1ccccc1-c1ccc(CNCCc2ccccc2)cc1)C1CCN(Cc2ccccc2)CC1` [TCMDC-140625], 106.9%.

Turning to `CCOc1cc(Cc2cnc(N)nc2N)cc(OCC)c1-n1cccc1` [TCMDC-137295], the “% Inhibition” value was 0.7486%. Turning to `COc1ccccc1NC(=O)Nc1cccc(-c2cccc(-c3nc4c(C)cccc4[nH]3)c2)c1` [TCMDC-133204], the “% Inhibition” value is -4.891%.

Take `O=C(C=Cc1cccc(Cl)c1Cl)NC1CCC(CN2CCC(c3c[nH]c4ccccc34)CC2)CC1` (centres unmarked) [TCMDC-139910]: the “% Inhibition” value (% Inhibition) was found to be 41.2%.

On to `COc1cc2nc(N3CCC(CNC(=O)c4ccc(OC(F)(F)F)cc4)CC3)nc(N)c2cc1OC.O=C(O)C(F)(F)F` [TCMDC-138211], for which the “% Inhibition” value is listed as -26.96%. Turning to `Nc1c2ccccc2nc2cc(C(F)(F)F)ccc12` [TCMDC-142006], the “% Inhibition” value came to 51.79%. On the same count and under the same terms, the result for `O=C(Nc1ccc(OCc2ccccc2)cc1)c1nc2ccccc2nc1Cl` [TCMDC-124732] reads 4.904%. Take `O=C(Nc1ccc(Br)cc1)N1CCC(n2c(-c3ccccc3)nc3cccnc32)CC1` [TCMDC-124743]: the “% Inhibition” value came out at 60.37%. Turning to `O=C(Nc1ccccc1Cl)NC1CCC(CN2CCC(c3c[nH]c4ccccc34)CC2)CC1` (centres unmarked) [TCMDC-140196], where the note is “% Inhibition”, the “% Inhibition” value is 17.3%. With `FC(F)(F)c1ccc(NC(=S)NC2CCC(CN3CCC(c4c[nH]c5ccccc45)CC3)CC2)cc1` (centres unmarked) [TCMDC-140198], the “% Inhibition” value (% Inhibition) was found to be 109.8%. For the molecule `CCCCCn1c(Sc2ccc(C#N)c([N+](=O)[O-])c2)nnc1-c1cc(OC)cc(OC)c1` [TCMDC-135588], the “% Inhibition” value was -41.27%. Still for that read-out and setting: the result for `Cc1cnc(C(=O)Nc2ccc3c(c2)CCCN(Cc2c[nH]c4cnccc24)C3)cn1` [TCMDC-134846] reads 9.147%; that for `Cc1ccc2[nH]c3c(NCCCN(C)C)ncnc3c2c1` [TCMDC-124580], 4.888%; that for `CC(C)c1ccc(CN2CCC(CNC(=O)c3cc(-c4cccc(C(F)(F)F)c4)cs3)C2)cc1` (stereo not drawn) [TCMDC-134435], 101.9%. With `O=S(=O)(c1cc2ccccc2s1)N(CCC(O)(C(F)(F)F)C(F)(F)F)Cc1cccc(O)c1` [TCMDC-133477], the “% Inhibition” value came to 95.75%.

In the case of `N#Cc1ccc(-c2ccc(C(=O)NCCCCN3CCC(c4ccc5c(c4OCC(N)=O)CCCC5)CC3)nc2)cc1` [TCMDC-135212], the “% Inhibition” value turned out to be 23.96%.

In the case of `O=C(Nc1cccc(-c2ccc(-c3nc4ccccc4[nH]3)s2)c1)c1ccncc1` [TCMDC-136956], the “% Inhibition” value is on record as 6.685%. Still for that read-out and setting: then `Cc1cccc2[nH]c(-c3cccc(-c4cccc(NC(=O)COc5ccccc5C(N)=O)c4)c3)nc12` [TCMDC-132130], with 45.07%; and `CCNc1cc(C(=O)N[C@@H](Cc2ccccc2)[C@H](O)CNCc2cccc(OC)c2)c(OC)c(N2CCCCS2(=O)=O)c1` [TCMDC-134673], with -8.62%.

In the case of `Fc1cc(Cl)ccc1Nc1ccnc2cc(I)ccc12` [TCMDC-138376], the “% Inhibition” value is listed as -32.49%. For the molecule `COc1cc(Nc2nccc(Nc3ccc4c(C)[nH]nc4c3)n2)cc2ccccc12` [TCMDC-138587], the “% Inhibition” value came out at -18.63%. Turning to `Oc1ccc2ccccc2c1CNCCC1CCCCC1` [TCMDC-137605], the “% Inhibition” value stood at -1.678%. On the same count and under the same terms, the result for `CCCCCCOc1ccc(C(=O)N[C@H]2CCN(CCCCCNC(=O)/C=C/c3ccc(Cl)c(Cl)c3)C2)cc1` [TCMDC-139564] reads 40.4%. The same measure, in the same setting: the result for `O=S(=O)(c1csc2ccccc12)N(CCC(O)(C(F)(F)F)C(F)(F)F)Cc1cccc(O)c1` [TCMDC-133478] reads 82.79%.

The term % Inhibition denotes the relative decrease from the control value, in per cent.
